# Results: PubChem BioAssay (NCATS)
# Results filed as inconclusive are left out. Entries that show only a call come without a potency. Activity calls are given as the source filed them. Unless noted, calls come from the whole dose curve; as a rule, active = well fitted curve in the direction sought with a large enough effect; inconclusive = small, poorly fitted or top-dose-only effect, or another doubt; inactive = no such curve, though single readings can be large; an effect the other way counts as inactive or inconclusive.
# Tests used:
# [1] = target: Cytochrome P450 3A4 (Homo sapiens) (UniProt P08684); assay: qHTS Assay for Inhibitors and Substrates of Cytochrome P450 3A4 (AID 884); note: nearly all actives have a fitted effect of over 50% in size
# Cytochrome P450 3A4 (Homo sapiens), sequence (P08684 whole entry, looked up): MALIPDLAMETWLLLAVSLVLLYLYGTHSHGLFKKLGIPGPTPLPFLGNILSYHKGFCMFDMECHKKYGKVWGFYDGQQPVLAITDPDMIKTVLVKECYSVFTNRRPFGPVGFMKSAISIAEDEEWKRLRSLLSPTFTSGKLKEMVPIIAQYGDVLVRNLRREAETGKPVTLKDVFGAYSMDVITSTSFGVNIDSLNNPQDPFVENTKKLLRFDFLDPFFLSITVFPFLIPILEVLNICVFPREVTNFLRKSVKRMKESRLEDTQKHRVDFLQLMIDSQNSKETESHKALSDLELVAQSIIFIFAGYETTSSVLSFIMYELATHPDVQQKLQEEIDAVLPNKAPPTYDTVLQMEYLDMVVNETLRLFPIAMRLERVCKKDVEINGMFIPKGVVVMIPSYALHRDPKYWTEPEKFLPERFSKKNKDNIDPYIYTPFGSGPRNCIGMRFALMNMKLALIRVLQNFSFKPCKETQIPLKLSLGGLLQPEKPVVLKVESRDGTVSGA
# Procedure, shortened: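 Luminescent readout of luciferin produced by CYP3A4 (20 nM) dealkylation of Luciferin-PPXE, 25 uM (its KM). NADPH-driven reaction ran 60 min at RT after 10 min compound preincubation; data scaled to 57 uM ketoconazole as 100% inhibition.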
# [2] = Confirmation and Secondary Assay for Modulators of Hemoglobin Beta Chain Splicing at IVS2 654 locus (AID 910);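 note: HeLa cells stably carrying EGFP split by mutant beta-globin IVS2-654 intron; per-well total GFP intensity by laser scanning cytometry after 2-day treatment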
# Procedure, shortened: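 Readout: per-well total peak green fluorescence (488 nm ex, 500–520 nm em) from objects 5–250 µm, reflecting correct splicing of an EGFP-654 reporter. Compounds were applied for 2 days at 37 °C to overnight-plated HeLa EGFP-654 cells; controls were DMSO and 500 nM IVS2-654 PNA.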
# [3] = Confirmation and Secondary Assay for Modulators of Hemoglobin Beta Chain Splicing at IVS2 705 locus (AID 930);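 note: HeLa cells stably expressing the EGFP-705 splicing reporter; GFP fluorescence per well restored by corrected splicing of the IVS2-705 intron in EGFP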
# Procedure, shortened: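 Stable HeLa line with EGFP disrupted by mutant beta-globin intron 2 (705). Overnight attachment, then 2 days of compound at 37C, 5% CO2. Signal: peak GFP intensity summed over objects 5-250 µm.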
# [4] = qHTS Assay for Lipid Storage Modulators (AID 1519; calls by dose curve); conditions: Drosophila S3 cells, BODIPY lipid droplet/cell ratio, laser cytometry, cells loaded with oleic acid
# Procedure, shortened: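 Cells seeded at 5,000 per well were treated with compounds over a concentration series and loaded with oleic acid (400 uM, as added). Lipid droplet fluorescence (488 nm excitation, 500-530 nm channel) was read by laser-scanning cytometry and normalized to 20 uM Triacsin C.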
# [5] = target: Ubiquitin carboxyl-terminal hydrolase 1 (Homo sapiens) (UniProt O94782); assay: Inhibitors of USP1/UAF1: Pilot qHTS (AID 504865);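 note: rhodamine fluorescence freed from ubiquitin-rhodamine substrate followed over time; top concentration of the series differs between compounds; nearly all actives have a fitted effect of over 35% in size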
# Ubiquitin carboxyl-terminal hydrolase 1 (Homo sapiens), sequence (O94782 whole entry, looked up): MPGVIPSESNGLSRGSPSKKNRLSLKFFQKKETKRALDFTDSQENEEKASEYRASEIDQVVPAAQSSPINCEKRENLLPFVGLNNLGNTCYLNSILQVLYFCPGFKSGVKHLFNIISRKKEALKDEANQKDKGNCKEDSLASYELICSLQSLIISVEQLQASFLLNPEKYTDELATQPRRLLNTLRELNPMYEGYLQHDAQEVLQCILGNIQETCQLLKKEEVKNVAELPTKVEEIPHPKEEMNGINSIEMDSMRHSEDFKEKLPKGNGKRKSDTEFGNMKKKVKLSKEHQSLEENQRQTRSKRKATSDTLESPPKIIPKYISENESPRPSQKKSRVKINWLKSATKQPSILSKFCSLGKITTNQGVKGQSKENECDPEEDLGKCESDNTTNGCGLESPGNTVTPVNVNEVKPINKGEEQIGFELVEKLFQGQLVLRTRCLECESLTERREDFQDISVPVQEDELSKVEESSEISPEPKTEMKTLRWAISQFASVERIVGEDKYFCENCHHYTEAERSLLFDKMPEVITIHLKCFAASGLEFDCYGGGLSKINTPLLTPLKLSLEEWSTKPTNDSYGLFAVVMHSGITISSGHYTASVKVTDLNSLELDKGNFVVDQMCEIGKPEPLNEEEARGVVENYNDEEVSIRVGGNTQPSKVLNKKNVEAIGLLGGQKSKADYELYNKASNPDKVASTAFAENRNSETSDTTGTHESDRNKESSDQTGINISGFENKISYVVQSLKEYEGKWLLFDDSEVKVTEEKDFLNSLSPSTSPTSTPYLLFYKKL
# Procedure, shortened: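 USP1/UAF1 complex at 1 nM preincubated 15 min at room temperature with compound, then Ub-Rho substrate added at 150 nM final. Fluorescence (480/540 nm) read kinetically in 50 mM HEPES pH 7.8, 0.5 mM EDTA, 1 mM TCEP, 0.1 mg/ml BSA, 0.01% Tween-20.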
# Furin (Homo sapiens) = Furin (Homo sapiens) (UniProt P09958); assay: Furin counterscreen qHTS for Zika virus inhibitors (AID 1347149); note: nearly all actives have a fitted effect of over 70% in size; note: potency is the fitted concentration of half-maximal effect;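 for activity change, negative = inhibition: purified recombinant full-length human furin enzyme at 5 nM; fluorescence gain from furin cutting a BOC-RVRR-AMC peptide substrate over 15 min; top concentration of the series differs between compounds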
# Furin (Homo sapiens), sequence (P09958 whole entry, looked up): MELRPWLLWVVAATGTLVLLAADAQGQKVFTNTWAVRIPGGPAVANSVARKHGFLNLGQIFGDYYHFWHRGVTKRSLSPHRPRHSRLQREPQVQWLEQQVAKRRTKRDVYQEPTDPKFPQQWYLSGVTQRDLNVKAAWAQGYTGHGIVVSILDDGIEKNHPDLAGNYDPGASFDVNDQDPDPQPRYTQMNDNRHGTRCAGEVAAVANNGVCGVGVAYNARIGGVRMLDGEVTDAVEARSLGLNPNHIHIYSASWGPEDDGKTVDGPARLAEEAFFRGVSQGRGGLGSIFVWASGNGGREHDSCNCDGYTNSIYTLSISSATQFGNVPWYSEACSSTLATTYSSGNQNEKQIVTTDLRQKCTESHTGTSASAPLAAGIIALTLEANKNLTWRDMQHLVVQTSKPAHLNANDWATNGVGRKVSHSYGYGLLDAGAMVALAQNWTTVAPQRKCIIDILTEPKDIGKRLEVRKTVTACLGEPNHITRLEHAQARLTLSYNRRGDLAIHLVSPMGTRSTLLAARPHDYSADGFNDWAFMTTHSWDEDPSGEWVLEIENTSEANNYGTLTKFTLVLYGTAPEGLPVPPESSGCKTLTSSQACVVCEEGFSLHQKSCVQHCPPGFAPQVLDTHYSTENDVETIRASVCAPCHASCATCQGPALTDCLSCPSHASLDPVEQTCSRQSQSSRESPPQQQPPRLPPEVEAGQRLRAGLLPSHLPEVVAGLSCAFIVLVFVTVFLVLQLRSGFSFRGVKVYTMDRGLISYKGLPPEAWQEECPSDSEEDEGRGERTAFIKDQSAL
# Procedure, shortened: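 Counterscreen measures cleavage of 2 microM BOC-RVRR-AMC, below its ~15 microM Km, by 5 nM full-length human furin at pH 7.0 after a 15-min compound preincubation. Inhibition derives from the 15-min fluorescence increase at 37C.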
# [6] = test system: Zika virus NS2B-NS3 protease (unlinked); assay: Optimization of GU AMC qHTS for Zika virus inhibitors: Unlinked NS2B-NS3 protease assay (AID 1347151); note: nearly all actives have a fitted effect of over 80% in size
# Procedure, shortened: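 Noncovalent NS2B hydrophilic domain–NS3 protease complex (25 nM final) in 10 mM Tris-HCl pH 8.0, 0.01% Tween 20; AMC substrate, room temperature 15 min (~20% conversion); fluorescence change normalized, 4-parameter Hill fit.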
# [7] = Vero cells viability qHTS for Zika virus inhibitors (AID 1347167)
# Procedure, shortened: (§1)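 Luminescent ATP readout (CellTiter Glo) after 30 min at 37 degrees C gives viability; cells in DMEM + 4% FBS were treated 24 to 48 hours with compound, following overnight attachment.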
# [8] = Tertiary RLuc qRT-PCR qHTS assay for Zika virus inhibitors (AID 1347169); note: nearly all actives have a fitted effect of over 55% in size; note: potency is the fitted concentration of half-maximal effect; for activity change, negative = inhibition: top concentration of the series differs between compounds
# Procedure, shortened: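 Vero cells (1,000/well) infected with recombinant ZIKV-RLuc (Cambodian) at MOI 1-2 after compound addition, 48-72 hrs at 37 degrees C. Live-cell Renilla luciferase substrate added; luminescence read after 1-1.5 hrs.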
# [9] = Confirmatory screen GU Rhodamine qHTS for Zika virus inhibitors qHTS (AID 1347157); note: nearly all actives have a fitted effect of over 70% in size; note: potency is the fitted concentration of half-maximal effect
# Procedure, shortened: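 A qHTS format was used, with compound concentrations ranging up to 114 microM. Each compound was preincubated with 25 nM NS2B-NS3 protease, and the substrate was then added at 1.5 microM. Curves were fitted with a 4-parameter Hill model.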
# [10] = ZIKV-mCherry secondary qHTS for Zika virus inhibitors (AID 1347158); note: top concentration of the series differs between compounds
# Procedure, shortened: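 This orthogonal imaging screen measured ZIKV-mCherry infection of Vero cells exposed to compound, MOI 1, 48-72 h. Percent infection came from segmented nuclei scored mCherry-positive above 3 SD of negative controls.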
# [11] = Confirmatory screen NINDS Rhodamine qHTS for Zika virus inhibitors (AID 1347161); note: nearly all actives have a fitted effect of over 60% in size; note: potency is the fitted concentration of half-maximal effect;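 for activity change, negative = inhibition: purified Zika NS2B-NS3 protease with linked NS2B cofactor domain and Rhodamine110 peptide substrate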
# Procedure, shortened: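 qHTS dose-response: 25 nM linked protease, pH 8.0 Tris/Tween buffer, cpd titration, 15 min RT preinc, 1.5 microM Rhod110 peptide, 15 min reaction (~15% conversion), Ex480/Em540; 4-parameter Hill fit.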
# [12] = test system: Zika virus NS2B-NS3 protease (linked); assay: 384 well plate NINDS AMC confirmatory qHTS for Zika virus inhibitors (AID 1347163); note: nearly all actives have a fitted effect of over 50% in size; note: potency is the fitted concentration of half-maximal effect;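 for activity change, negative = inhibition: linked protease at 5 30 or 60 nM final depending on run; fluorescence of AMC released from Ac-VKTGKR-AMC peptide cleaved by the protease; top concentration of the series differs between compounds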
# Procedure, shortened: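 Enzyme (5, 30 or 60 nM final) first met test compounds for ~15 min. The AMC-tagged peptide Ac-VKTGKR-AMC followed at 30 microM. Fluorescence was then recorded at 25 min and scaled against no-enzyme and no-inhibitor wells.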
# [13] = test system: Zika virus NS2B-NS3 protease; assay: Primary screen GU AMC qHTS for Zika virus inhibitors (AID 1347154); note: nearly all actives have a fitted effect of over 70% in size; note: potency is the fitted concentration of half-maximal effect
# Procedure, shortened: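 Fluorogenic AMC-substrate cleavage by noncovalent NS2B-NS3 protease complex (25 nM, pH 8.0 Tris buffer with Tween 20) followed for 15 minutes at room temperature (~20% conversion). Percent inhibition from ex340/em450 signal change, fitted by 4-parameter Hill equation.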
# [14] = Primary qHTS for small molecule stabilizers of the endoplasmic reticulum resident proteome: Secreted ER Calcium Modulated Protein (SERCaMP) assay (AID 1508630)
# Procedure, shortened: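 The SH-SY5Y reporter protocol was run at 3 concentrations up to 38.3 uM (primary) or 11 concentrations (follow-up): 16 h compound, 100 nM thapsigargin for 4 h, then extracellular luciferase luminescence.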
# [15] = HepG2 cells viability qHTS for Zika virus inhibitors (AID 1347168)
# Procedure, shortened: as §1
compound,measurement,setting,value
CC1O[C@@H](O[C@@H]2C(O)C[C@H](O[C@@H]3C(O)C[C@@H](OC4CC[C@@]5(C)C6CC(O)[C@@]7(C)C(C8=CC(=O)OC8)CC[C@@]7(O)C6CC[C@@H]5C4)OC3C)OC2C)CC(O)[C@H]1O (stereo partly drawn),Potency,[1],inactive
same,outcome,[2],inactive
same,outcome,[3],inactive
same,"activity change, negative = inhibition",[4]; at 57.5 µM (top of the series),7.91% (inactive)
same,max response,[4]; measured here: cell count channel max response,11.2%
same,max response,[4]; measured here: lipid channel max response,22.9%
same,Potency,[5],inactive
same,Potency,Furin (Homo sapiens),inactive
same,Potency,[6],inactive
same,Potency,[7],inactive
same,Potency,[8],1.17 µM (active)
Cc1oc2c(cc(NS(=O)(=O)c3ccc(Cl)cc3)c3ccccc32)c1C(=O)OCc1ccccc1,Potency,Furin (Homo sapiens),inactive
same,Potency,[9],28.2 µM (active)
same,Potency,[10],inactive
same,Potency,[11],39.8 µM (active)
O=c1oc2ccccc2cc1-c1nnc(Nc2ccc(Cl)cc2Cl)s1,Potency,Furin (Homo sapiens),inactive
same,Potency,[9],31.6 µM (active)
same,Potency,[11],15.8 µM (active)
same,Potency,[12],50.1 µM (active)
same,Potency,[8],inactive
Cc1cc(=O)c2c(O)c3c(O)cc(O)c4c5c(O)cc(O)c6c(O)c7c(=O)cc(C)c8c1c2c(c34)c(c65)c78,Potency,Furin (Homo sapiens),inactive
same,Potency,[13],inactive
same,Potency,[9],inactive
same,Potency,[11],inactive
same,Potency,[8],inactive
same,Potency,[14],inactive
CC1(C(=O)O)NCCc2cc(O)c(O)cc21 (stereo not drawn),Potency,Furin (Homo sapiens),24.1 µM (active)
same,Potency,[13],10.6 µM (active)
same,Potency,[12],inactive
same,Potency,[7],inactive
same,Potency,[15],inactive
same,Potency,[8],inactive
same,Potency,[14],inactive
